Source: PubChem BioAssay
This is a sample that favours compounds with a hit; in the whole collection about 8.2% have one here.
KB-3-1 cytotox = KB-3-1 parental cell cytotoxicity; 1.4% of 400,000 active; AID 1347075; KB-3-1 viability, CellTiter-Glo ATP luminescence, 72 h; Potency, µM (titrated, usually from 46.1 µM), hits mostly cytotoxic; note: % is set by controls: 0 for no effect and ±100 for the full control effect; nearly all actives have a fitted effect of over 60% in size
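Parental KB-3-1 viability, qHTS format: 72 h compound exposure, 37 °C; CellTiter-Glo; media-only wells and DMSO plates as controls; concentration-effect fits on corrected data.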
MCF10A rerep = inducers of DNA re-replication in MCF 10A breast cells | Potency, µM (doses to about 46.1 µM), for inactives: top-dose activity, positive = re-replication, hits mostly activators | 2.9% of 350,000 active | MCF 10A DNA re-replication, Hoechst nuclear intensity, 48 h; note: % of control where 0% means no effect; nearly all actives have a fitted effect of over 50% in size
SW480 rerep = DNA re-replication induction in SW480 cells. SW480 DNA re-replication, Hoechst DNA content imaging, 48 h. AID 624297. 1.8% of 340,000 active. Potency, µM (titrated, usually from 46.1 µM), for the others: at the top dose re-replication activation, hits mostly activators; note: % of control where 0% means no effect; nearly all actives have a fitted effect of over 55% in size
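SW480 cells exposed to compounds for 48 hr at 37 C, 5% CO2, then Hoechst-stained 40 min. Nuclear DNA content imaged by fluorescence scanning (405 nm excitation, 500-530 nm emission); re-replication scored as increased high-intensity nuclei.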
ELG1 DNA repair = blocks ELG1-dependent DNA repair in HEK293T cells; 2.3% of 330,000 active; AID 504467; Potency, µM (top dose mostly 46.1 µM), for the others: top-dose activity change, negative = inhibition, hits mostly inhibitors; HEK293T ELG1-luciferase reporter, luminescence, 16 h; DNA damage induced by 5-fluorouridine; note: % is set by controls: 0 for no effect and ±100 for the full control effect; nearly all actives have a fitted effect of over 55% in size
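DMSO vehicle served as the neutral condition. Each well held 2,000 cells given 5-fluorouridine plus compound; after 16 hr at 37 °C/5% CO2, ONE-Glo was added and luciferase measured 30 min later.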
KB-V1 MDR tox = kills drug-selected multidrug resistant KB-V1 cells. KB-V1 MDR cells viability, CellTiter-Glo, 72 h. Potency, µM (highest dose often 46.1 µM), hits mostly cytotoxic. 3.4% of 400,000 active. AID 1347076; note: % is set by controls: 0 for no effect and ±100 for the full control effect; nearly all actives have a fitted effect of over 60% in size
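In this primary screen, KB-V1 cells overexpressing P-gp are incubated with library compounds (lowest to highest concentration) for 72 h at 37 degrees C before a luminescent ATP viability read.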
Starred values were filed as active, the others as inactive; i = inactive; ? = inconclusive; . = not tested or not shown; [ ] = dose if it differs, or a comment. Calls come from the whole dose curve; as a rule, active = well fitted curve in the direction sought with a large enough effect; inconclusive = small, poorly fitted or top-dose-only effect, or another doubt; inactive = no such curve, though single readings can be large; an effect the other way counts as inactive or inconclusive. Potency is the fitted concentration of half-maximal effect.

SMILES	KB-3-1 cytotox	MCF10A rerep	SW480 rerep	ELG1 DNA repair	KB-V1 MDR tox
Cc1cc(C)nc(N/N=C/c2ccccc2OCc2cccc(Br)c2)n1	?	?	?	21µM*	?
COc1ccc(C(=O)Nc2ccc(S(=O)(=O)N3CCOCC3)cc2)cc1[N+](=O)[O-]	i	4.6µM*	-14%	-12%	?
CCOc1ccc(NC(=O)Cn2c(=O)n(-c3ccccc3)c(=O)c3ccc(C(=O)NCc4ccc5c(c4)OCO5)cc32)cc1	i	.	.	.	?
O=C(NCC(c1cccnc1)N1CCc2ccccc2C1)C(=O)Nc1ccccc1F (centres undefined)	i	.	.	.	i
CCc1ccc(Nc2n[n+](-c3ccccc3)c(-c3c(Cl)cccc3Cl)s2)cc1	23µM*	?	?	-11%	?
CCc1ccc(NC(=O)CSc2nc3ccccc3c(=O)n2CCC(=O)NC2CCCCC2)cc1	i	.	.	.	i
C=CCn1c(SCC(=O)Nc2cccnc2Cl)nnc1-c1ccccc1F	i	20%	-1%	?	?
COc1ccccc1CNc1ncnc2sccc12	?	19%	-5%	7%	5.2µM*
CCc1nc2ccc(C(=O)NCCc3ccc(OC)cc3OC)cc2nc1CC	i	.	.	.	?
Cc1ccc(C(=O)Sc2cccccc2=O)cc1	?	2.1µM*	?	?	2.6µM*
CCOc1ccccc1N1CC(c2nc3ccccc3n2CCOc2ccc(OC)cc2)CC1=O (centres undefined)	i	.	.	.	5.8µM*
COCCCNC(=O)CSc1nc2sc(C(=O)OC)c(C)c2c(=O)n1N	i	-3%	12%[1.84 µM]	-15%	i
NNC(=O)c1cc2c(N3CCC(Cc4ccccc4)CC3)ncnc2s1	?	21%	10%	23µM*	?
CCOC(=O)C1=C(N)n2c(s/c(=C\c3ccco3)c2=O)=C(C(=O)OCC)C1c1ccco1 (centres undefined)	16µM*	5.8µM*	?	-19%	4.6µM*
CC1CCN(c2c(NCC3CCC(C(=O)N4CCc5ccccc5C4)CC3)c(=O)c2=O)CC1 (centres undefined)	?	20%	-5%	9.2µM*	i
COc1ccc(C2=NOC(C(=O)NCc3ccccn3)C2)cc1 (centres undefined)	i	23%	9%	9%	?
COc1ccccc1C(=O)Nc1ccc2c(c1)CN(C(=O)CSC)CC2	26µM*	12µM*	?	-2%	i
CCn1nccc1NC(=O)c1csc([C@H]2C[C@H](O)[C@@H](CO)O2)n1	i	.	.	.	i
N#Cc1ccsc1NC(=O)CN1CCN(S(=O)(=O)c2ccc3ccccc3c2)CC1	i	23%	-1%	4%	6.5µM*
O=C1c2ccccc2C(=O)N1c1ccc(S(=O)(=O)N2CCOCC2)cc1	?	.	.	.	i
COc1ccc(-c2n[nH]c(C)c2-c2ccc(Cl)cc2)c(O)c1	?	?	-1%	0%	i
O=C(O)c1c[nH]c2c([N+](=O)[O-])cccc2c1=O	i	?	15%	.	?
COc1ccccc1Cc1c(-c2cccc(Br)c2)nc2ccc(Br)cn12	i	.	.	.	i
O=C(C[n+]1cccc(Br)c1)c1ccc(O)c(O)c1	?	.	.	.	i
CC(C)COc1ccc(C(=O)OCCN2CCCCC2)cc1	i	?	-3%	16%	i
SMILES	KB-3-1 cytotox	MCF10A rerep	SW480 rerep	ELG1 DNA repair	KB-V1 MDR tox
Cc1cccc(C)c1NC(=O)COC(=O)c1ccc2[nH]c3c(c2c1)CCCC3	i	18µM*	?	-12%	i
O=C(O)c1ccc(N(Cc2ccccc2)S(=O)(=O)c2ccccc2)cc1	i	-2%	-9%	-11%	i
COc1ccc(OC)c(NC(=O)c2cccc(Cn3cc(Br)c([N+](=O)[O-])n3)c2)c1	?	6%	-55%	?	4.6µM*
CCOc1ccccc1C(=O)Nc1cccc2ccc(C)nc12	i	.	.	.	?
O=C1/C(=C\c2cccnc2)SC(=S)N1C1CCS(=O)(=O)C1 (centres undefined)	?	15µM*	?	?	i
Cc1cc(C(=O)CN2C(=O)NC(C)(c3cc(F)ccc3F)C2=O)c(C)n1C1CC1 (centres undefined)	i	-11%	?	-13%	i
O=C(Cc1ccc(Cl)cc1)NCCS(=O)(=O)N1CCN(c2ccccc2F)CC1	13µM*	18µM*	?	-11%	7.3µM*
CC(=O)c1sc(NC(=O)c2c(F)cccc2F)nc1-c1ccccc1	i	0%	-11%	?	i
CCCCCCc1ccc(-c2ncc(N)cn2)cc1	i	13µM*	7%	?	i
CC(=O)N1CCc2cc(S(=O)(=O)NCCC(=O)NC3CCCc4ccccc43)ccc21 (centres undefined)	i	23%	1%	13µM*	i
CCOC(=O)c1nn(-c2ccccc2)c(C#N)c1NC(=O)c1nn(CC)cc1Br	i	8%	16%	.	i
O=C(N/N=C/c1cccc([N+](=O)[O-])c1)c1c[nH]c2ccccc12	i	0%	-7%	4%	i
CC(=O)Nc1c(O)nc(SCC(=O)Nc2nnc(SCc3ccccc3)s2)[nH]c1=O	i	-16%	26%	12%	i
O=C(Cc1ccccc1)Nc1c2c(nn1-c1cccc(Cl)c1)CS(=O)(=O)C2	i	19%	-5%	7%	21µM*
COc1ccc(CN(C(=O)c2ccccc2F)C2CCS(=O)(=O)C2)cc1 (centres undefined)	i	.	.	.	i
O=C(Nc1ccc(S(=O)(=O)N2CCCC2)cc1)c1ccc(F)cc1	i	1%	-1%	.	i
Cc1[nH]nc(N=CC2=C(O)CC(c3ccco3)CC2=O)c1-c1ccc(Cl)cc1 (centres undefined)	i	18%	-1%	?	16µM*
CN(C)CCN(C)Cc1ccccc1Sc1cccc2ccccc12	?	?	?	-20%	23µM*
COc1ccc(CNc2nc3c(c(=O)n(Cc4ccc(Br)cc4)c(=O)n3C)n2C)cc1	?	?	17%	?	9.2µM*
C[N+]1(CC(=O)c2ccc(I)cc2)CCCc2ccccc21 (centres undefined)	?	.	.	.	i
CCOC(=O)c1ccc(NC(=O)c2nc[nH]c2C(=O)N[C@@H](Cc2ccccc2)C(=O)OC(C)(C)C)cc1	13µM*	-1%	?	23µM*	i
